Inconclusive results are not listed. Active and inactive are the calls of the source. Unless noted, calls follow the shape of the dose curve; as a rule, active = well fitted curve in either direction with a large enough effect (not every such curve was filed as active); inconclusive = small, poorly fitted or top-dose-only effect, or another doubt; inactive = flat fitted curve, though single readings scatter.
Tests used:
[1] = target: Lysosomal acid glucosylceramidase (Homo sapiens) (UniProt P04062); assay: Glucocerebrosidase-p2 (AID 348; in the data active = potency below about 10 µM; also: potency is read from the fitted curve at half-maximal effect); details: purified GBA, blue fluorogenic substrate, 40 min
Procedure, shortened: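 Normal human glucocerebrosidase (0.2 nM) with blue fluorogenic substrate (80 uM final) in citrate/phosphate pH 5.9 with 10mM sodium taurocholate, 0.01% tween-20; 40 min RT, NaOH/glycine stop; fluorescence Ex 365/Em 440; AC50 from a titration from 0.6 nM upwards.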

[2] = AP1 Signaling Pathway (AID 357); details: ME-180 AP-1-bla reporter, EGF-induced, beta-lactamase ratio, 5 h; at 7.69 µM (top of the series) unless noted;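 also: ME-180 reporter cells stimulated with EGF at its EC50 level; % is scaled to controls: 0 for no effect and ±100 for the full control effect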
Procedure, shortened: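 Titration-series screen for positive or negative modulators of EC50 EGF-induced signaling in ME-180 cells carrying an AP-1-driven beta-lactamase reporter. After 5 hours at 37 degrees Celsius, CCF4 460nm/530nm emission ratio gave %Activity; AC50 values derived.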

[3] = NFAT Signaling Pathway (AID 444); details: Jurkat NFAT-bla M1, carbachol, beta-lactamase ratio, 5 h; at 7.69 µM (top of the series) unless noted;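 also: carbachol stimulus at about its EC50 of 1 µM final; % is scaled to controls: 0 for no effect and ±100 for the full control effect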
Procedure, shortened: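 Jurkat cells carrying an NFAT-driven β-lactamase reporter and co-transfected muscarinic M1 receptor were treated with compound plus carbachol (1 uM final, an EC50 level) for 5 h at 37 °C. CCF4 loading followed for 1 h at RT; 460/530 nm ratio gave %activity.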

[4] = target: Glucocorticoid receptor (Homo sapiens) (UniProt P04150); assay: GR-GFP Redistribution (AID 450;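 active = compounds whose dose series gives a full or clear partial fitted curve of increased nuclear translocation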; also: potency is read from the fitted curve at half-maximal effect); details: U2OS GR-GFP nuclear translocation, laser cytometry, 2 h
[5] = target: Glucocorticoid receptor (Homo sapiens) (UniProt P04150); assay: GR-EFC Redistribution (AID 451; calls by dose curve; also: potency is read from the fitted curve at half-maximal effect); details: CHO-K1 GR-EFC translocation, beta-gal luminescence, 2 h
Procedure, shortened: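 CHO-K1 cells stably expressing nuclear-localized β-gal enzyme acceptor and GR fused C-terminally to the enzyme donor fragment; ligand-driven nuclear translocation restores β-gal by complementation. Compounds titrated up to 46 uM final, 2 h at 37 °C; luminescence read.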

[6] = target: Mitogen-activated protein kinase 10 (Mus musculus) (UniProt Q61831); assay: JNK3 AlphaScreen Assay (AID 530); details: JNK3 lysate, c-Jun phosphorylation; series mostly up to 11.4 µM;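 also: kinase came from lysate of stimulated human HepG2 cells; signal reports phosphorylation of biotinylated GST-cJun 1-79 at Ser73 with 10 µM ATP; % is scaled to controls: 0 for no effect and ±100 for the full control effect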
Procedure, shortened: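 Phosphorylation of biotinylated GST-cJun(1-79) at Ser73 is measured by AlphaScreen proximity luminescence. Enzyme is JNK3 in HepG2 lysates activated with interleukin-1beta and tumor necrosis factor alpha; ATP is 10 uM final.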

[7] = target: 3',5'-cyclic-AMP phosphodiesterase 4B (Homo sapiens) (UniProt Q07343); assay: qHTS Assay for Inhibitors of PDE-IV (AID 607; active = well fitted activation curve with a large enough effect in the main read-out, with a control signal flat, not every such curve was filed as active; also: % of control where 0% means no effect); details: HEK293 ACTOne CNG channel cells, membrane potential fluorescence; series mostly up to 22.9 µM
Procedure, shortened: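 HEK293 ACTOne cells with CNG channel (1000/well), endogenous PDE4; membrane potential dye, compounds up to 22.9 uM final. Fluorescence Ex 535/Em 590; RO 20-1724 (100 uM final) as reference.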

[8] = Stat Signaling Pathway (AID 446); details: ME-180 (cervical carcinoma) SIE beta-lactamase reporter, IL-6 stimulated, 5 h; at 7.69 µM (top of the series) unless noted;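 also: ME-180 cervical cancer cells given 40 pM IL-6 alongside compound; SIE-controlled beta-lactamase reporter measured as 460/530 nm FRET emission ratio; % is scaled to controls: 0 for no effect and ±100 for the full control effect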
Procedure, shortened: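 Normalization used AC90 stimulation (300 pM IL-6) and AC90 inhibition (125 nM pan-JAK inhibitor at 40 pM IL-6). The underlying signal is SIE-driven beta-lactamase in ME-180 cells after 5 h IL-6 exposure with compound.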

[9] = target: Cytochrome P450 3A4 (Homo sapiens) (UniProt P08684); assay: qHTS Assay for Activators of Cytochrome P450 3A4 (AID 885; active = well fitted activation curve with a large enough effect; also: nearly all actives have a fitted effect of over 65% in size); details: recombinant CYP3A4, Luciferin-PPXE luminescence, 60 min; series mostly up to 11.4 µM
Procedure, shortened: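 Human CYP3A4 dealkylates Luciferin-PPXE to luciferin, which luciferase detection converts to light. Substrate was at its KM (25uM), buffer 200mM KPO4, reaction 60 min at RT.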

Chain of Glucocorticoid receptor (Homo sapiens) (P04150 whole entry, looked up, the tested form may be a part): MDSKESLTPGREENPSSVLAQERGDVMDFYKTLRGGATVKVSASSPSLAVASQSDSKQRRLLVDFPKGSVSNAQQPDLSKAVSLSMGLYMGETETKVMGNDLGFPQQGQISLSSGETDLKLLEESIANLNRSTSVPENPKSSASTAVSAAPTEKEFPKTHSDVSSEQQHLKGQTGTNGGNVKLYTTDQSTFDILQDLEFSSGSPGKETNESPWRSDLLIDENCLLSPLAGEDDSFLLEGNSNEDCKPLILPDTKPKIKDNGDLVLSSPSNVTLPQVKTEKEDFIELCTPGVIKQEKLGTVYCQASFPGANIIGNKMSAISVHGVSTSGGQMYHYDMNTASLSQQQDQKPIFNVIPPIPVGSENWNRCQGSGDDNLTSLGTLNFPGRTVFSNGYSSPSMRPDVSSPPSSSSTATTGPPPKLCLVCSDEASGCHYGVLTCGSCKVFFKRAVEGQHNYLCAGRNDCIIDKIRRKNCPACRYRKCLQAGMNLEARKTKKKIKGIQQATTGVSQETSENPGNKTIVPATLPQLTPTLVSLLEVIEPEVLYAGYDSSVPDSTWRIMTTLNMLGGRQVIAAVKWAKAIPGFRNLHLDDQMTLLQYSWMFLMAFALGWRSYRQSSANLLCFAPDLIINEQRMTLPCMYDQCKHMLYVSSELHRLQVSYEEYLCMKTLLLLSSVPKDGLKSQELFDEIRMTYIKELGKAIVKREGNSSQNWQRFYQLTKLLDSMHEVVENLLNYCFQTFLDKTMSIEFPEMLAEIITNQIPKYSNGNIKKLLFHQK
Chain of 3',5'-cyclic-AMP phosphodiesterase 4B (Homo sapiens) (Q07343 whole entry, looked up): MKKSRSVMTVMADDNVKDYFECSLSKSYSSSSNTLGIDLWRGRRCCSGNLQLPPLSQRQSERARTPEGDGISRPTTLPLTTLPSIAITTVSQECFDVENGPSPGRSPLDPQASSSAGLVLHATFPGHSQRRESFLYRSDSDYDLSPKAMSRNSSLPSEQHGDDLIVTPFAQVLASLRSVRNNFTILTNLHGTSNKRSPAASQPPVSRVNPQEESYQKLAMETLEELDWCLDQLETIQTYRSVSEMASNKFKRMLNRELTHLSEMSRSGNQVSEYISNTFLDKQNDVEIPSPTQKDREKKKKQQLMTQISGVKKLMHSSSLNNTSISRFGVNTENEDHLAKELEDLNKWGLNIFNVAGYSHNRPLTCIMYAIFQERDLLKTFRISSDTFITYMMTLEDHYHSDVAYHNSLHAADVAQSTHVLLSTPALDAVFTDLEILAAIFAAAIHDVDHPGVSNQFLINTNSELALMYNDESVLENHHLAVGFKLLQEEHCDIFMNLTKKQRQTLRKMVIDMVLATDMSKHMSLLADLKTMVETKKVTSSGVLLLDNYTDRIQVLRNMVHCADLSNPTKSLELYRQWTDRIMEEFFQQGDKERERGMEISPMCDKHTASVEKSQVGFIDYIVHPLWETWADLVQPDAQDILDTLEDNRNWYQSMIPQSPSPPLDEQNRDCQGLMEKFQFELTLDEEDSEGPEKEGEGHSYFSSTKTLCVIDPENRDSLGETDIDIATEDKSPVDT
Chain of Lysosomal acid glucosylceramidase (Homo sapiens) (P04062 whole entry, looked up): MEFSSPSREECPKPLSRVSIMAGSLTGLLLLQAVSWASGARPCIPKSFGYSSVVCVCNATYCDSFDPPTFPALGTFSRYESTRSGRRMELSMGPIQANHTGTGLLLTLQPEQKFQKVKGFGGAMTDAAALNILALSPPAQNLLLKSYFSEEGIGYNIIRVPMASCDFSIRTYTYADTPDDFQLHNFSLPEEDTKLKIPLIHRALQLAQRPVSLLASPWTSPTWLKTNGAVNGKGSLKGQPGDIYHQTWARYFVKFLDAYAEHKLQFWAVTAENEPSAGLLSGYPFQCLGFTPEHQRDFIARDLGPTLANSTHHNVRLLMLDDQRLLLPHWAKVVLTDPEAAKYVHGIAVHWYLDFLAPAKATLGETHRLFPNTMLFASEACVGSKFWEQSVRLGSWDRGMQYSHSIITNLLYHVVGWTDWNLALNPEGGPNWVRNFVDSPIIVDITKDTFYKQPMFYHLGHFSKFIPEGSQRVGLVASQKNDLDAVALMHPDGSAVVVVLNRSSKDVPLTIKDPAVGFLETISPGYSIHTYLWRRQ
Chain of Cytochrome P450 3A4 (Homo sapiens) (P08684 whole entry, looked up): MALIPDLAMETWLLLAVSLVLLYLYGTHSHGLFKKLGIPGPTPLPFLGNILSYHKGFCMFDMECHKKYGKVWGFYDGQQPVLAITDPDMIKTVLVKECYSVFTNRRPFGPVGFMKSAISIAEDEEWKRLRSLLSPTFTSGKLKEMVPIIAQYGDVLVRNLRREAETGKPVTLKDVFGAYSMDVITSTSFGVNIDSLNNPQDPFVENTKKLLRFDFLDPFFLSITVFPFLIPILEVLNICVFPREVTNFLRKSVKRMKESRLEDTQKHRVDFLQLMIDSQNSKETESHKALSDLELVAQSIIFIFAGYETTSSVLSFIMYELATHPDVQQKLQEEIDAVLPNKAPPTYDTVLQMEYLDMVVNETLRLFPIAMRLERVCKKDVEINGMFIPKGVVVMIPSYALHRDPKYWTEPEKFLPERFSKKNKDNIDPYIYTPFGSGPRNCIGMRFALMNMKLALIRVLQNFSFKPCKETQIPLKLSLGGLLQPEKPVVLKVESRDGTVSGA

O=C(O)c1cccc(S(=O)(=O)NCCO)c1
inactive: Potency [1] > 11.4 µM | activity change, negative = inhibition [2] 5.38% | activity change, negative = inhibition [3] 3.24% | Potency [4] > 46 µM | Potency [5] > 9.22 µM | Potency [6] | Potency [7]

CCOC(=O)Cn1c(C(F)(F)F)nc2nc(Cl)c(Cl)nc21
inactive: Potency [1] > 11.4 µM | activity change, negative = inhibition [2] 6.84% | activity change, negative = inhibition [3] -10.5% | Potency [4] > 46 µM | Potency [5] > 9.22 µM | Potency [6] | Potency [7]

CN1CCC[C@@H]1c1cccnc1.O=C(O)c1ccccc1O.O=C([OH2+])c1ccccc1O.O=C([OH2+])c1ccccc1O.O=C([OH2+])c1ccccc1O.[Mn]
inactive: Potency [1] > 11.4 µM | activity change, negative = inhibition [2] 13.3% | activity change, negative = inhibition [3] -2.84% | activity, negative = inhibition [8] -11.4% | Potency [6] | Potency [7]

CC(C)Oc1cc(O)c2c(c1)OCC=C2CCC(=O)O
inactive: Potency [1] > 11.4 µM | activity change, negative = inhibition [2] 0.742% | activity change, negative = inhibition [3] -2.86% | Potency [4] > 46 µM | Potency [5] > 9.22 µM | Potency [6] | Potency [7]

COc1ccc(C(=O)N2CCC[C@@]3(CCN(c4ccccc4)C3)C2)cc1
inactive: Potency [1] > 11.4 µM | activity change, negative = inhibition [2] -5.32% | activity change, negative = inhibition [3] -9.66% | activity, negative = inhibition [8] -1.29% | Potency [5] > 46 µM | Potency [9]

COCCn1c(=O)c(-c2ccc(OC)cc2)nc2cnc(OC)nc21
inactive: Potency [1] > 11.4 µM | activity change, negative = inhibition [2] 2.45% | activity change, negative = inhibition [3] 8.31% | Potency [4] > 9.22 µM | Potency [5] > 46 µM | Potency [6] | Potency [7] | Potency [9]

Source: PubChem BioAssay (NCATS)
